Source: PubChem BioAssay (National Center for Advancing Translational Sciences (NCATS))
A selection: hits, their analogues and other compounds. The true share with any hit is near 2.6%.
Cruzain inh Det: blocks cruzain activity in presence of Triton detergent | AID 1478 | hit rate 0.43% among 200,000 | purified cruzain, Z-FR-AMC fluorescence, 0.01% Triton | Potency, µM, for the others: max response, negative = inhibition, most hits filed as inhibitors | P25779;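 also: plate controls were neutral wells for no effect and buffer without enzyme for full effect; nearly all actives have a fitted effect of over 40% in size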
Target sequence (P25779 123-467 limits assumed): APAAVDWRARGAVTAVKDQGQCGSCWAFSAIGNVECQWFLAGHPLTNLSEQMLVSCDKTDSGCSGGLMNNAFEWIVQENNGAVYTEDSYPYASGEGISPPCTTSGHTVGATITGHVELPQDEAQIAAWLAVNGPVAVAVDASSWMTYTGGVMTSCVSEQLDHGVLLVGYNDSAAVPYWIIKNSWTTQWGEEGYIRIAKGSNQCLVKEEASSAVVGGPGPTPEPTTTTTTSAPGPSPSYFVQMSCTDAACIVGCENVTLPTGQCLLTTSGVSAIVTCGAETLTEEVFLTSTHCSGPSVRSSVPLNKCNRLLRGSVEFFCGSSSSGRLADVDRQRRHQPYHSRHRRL
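Sodium acetate buffer (100 mM, pH 5.5) containing 5 mM DTT and 0.01% Triton X-100 hosted 1.5 nM cruzain and test compound for 15 min at room temperature. Cleavage of 2 uM Z-FR-AMC was then tracked by fluorescence.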
Cruzain inh noDet: inhibitors of Trypanosoma cruzi cruzain without detergent; AID 1476; Potency, µM, for inactives: max response, negative = inhibition, usual class: inhibitors; hit rate 2.3% among 200,000; purified cruzain, Z-FR-AMC fluorescence, no detergent; P25779;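 also: plate controls were enzyme without inhibitor for no effect and buffer without enzyme for full effect; nearly all actives have a fitted effect of over 40% in size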
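Purified cruzain at 1.5 nM, pre-incubated 15 min with compound at room temperature in 100 mM sodium acetate pH 5.5, 5 mM DTT, 0.00005% Triton X-100. Reaction started with 2 uM Z-FR-AMC; AMC fluorescence increase over 60 s gives rate.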
Papain counter: blocks papain protease activity, flagging nonselective cruzain hits. shares compounds with Cruzain inh Det. purified papain, Z-FR-AMC fluorescence cleavage. Potency, µM, without a hit: max response, negative = inhibition, usual class: inhibitors. hit rate 41% among 410. AID 2161;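 also: 0% = no-compound wells and -100% = no-enzyme wells; nearly all actives have a fitted effect of over 35% in size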
Target sequence (P00784 whole entry, looked up): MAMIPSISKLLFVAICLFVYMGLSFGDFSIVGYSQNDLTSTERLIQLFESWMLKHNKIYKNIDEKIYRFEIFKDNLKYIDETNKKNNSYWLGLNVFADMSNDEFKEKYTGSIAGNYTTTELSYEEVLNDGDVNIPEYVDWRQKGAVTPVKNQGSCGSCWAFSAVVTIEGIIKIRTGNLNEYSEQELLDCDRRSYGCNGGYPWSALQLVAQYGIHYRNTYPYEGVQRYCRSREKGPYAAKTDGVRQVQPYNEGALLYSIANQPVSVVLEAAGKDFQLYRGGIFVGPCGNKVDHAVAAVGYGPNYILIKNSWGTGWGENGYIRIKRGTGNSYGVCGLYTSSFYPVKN
The depositor's hits bear a star; u = inconclusive; x = not tested or not shown. Calls follow the shape of the dose curve; as a rule, active = well fitted curve in the direction sought with a large enough effect; inconclusive = small, poorly fitted or top-dose-only effect, or another doubt; inactive = no such curve, though single readings can be large; an effect the other way counts as inactive or inconclusive. Potency is read from the fitted curve at half-maximal effect.

SMILES	Cruzain inh Det	Cruzain inh noDet	Papain counter
COc1ccc(C(=O)COC(=O)CNC(=O)C2CCCCC2)c(OC)c1	3.98µM*	6.31µM*	-23.1%
N#C[C@H](c1ccccc1)N1CCCN([C@@H](C#N)c2ccccc2)C1c1ccccc1O (stereo not given in full)	-1.1%	-0.8%	x
CCc1ccc(NC(=O)CSc2nnc3[nH]c(=O)cc(-c4ccccc4)n23)cc1	-1.9%	u	x
CCN(C(=O)Cn1ncc2c1-c1cc(C)ccc1OC2)c1cc(Cl)ccc1OC	-10.6%	u	x
CCOc1ccc(-c2nnn(CC(=O)NCCc3c[nH]c4ccccc34)n2)cc1	-7.6%	-16.6%	x
Cc1cc(C)c(NC(=O)C(=O)NCCc2csc(-c3ccc(F)cc3)n2)c(C)c1	-3.3%	-14.0%	x
CC(C)(C)OC(=O)N[C@@H](Cc1ccccc1)c1nnc(SCC(=O)O)o1	25.1µM*	-13.4%	-21.1%
Cc1cccc(Cn2cc(/C=C(/C#N)C(=O)Nc3cccc(Cl)c3)c3ccccc32)c1	-2.1%	3.16µM*	13.3%
Cc1ccc(C(c2sc3nc(-c4ccco4)nn3c2O)N2CCCC2)cc1 (stereo not given)	-2.7%	8.6%	x
O=C(NCCc1nc2ccccc2n1Cc1ccccc1F)c1ccc(F)cc1	3.16µM*	7.9%	-9.4%
CCOc1cccc2sc(NC(=O)c3ccc(S(=O)(=O)N4CCc5ccccc54)cc3)nc12	-1.0%	u	x
CCCCNc1nc(C#N)nc(Nc2ccccc2)n1	x	x	1µM*
CNc1nc(C#N)nc(Nc2ccccc2)n1	x	x	2.24µM*
N#Cc1nc(N(c2ccccc2)c2ccccc2)nc(-n2cccc2)n1	x	x	10µM*
C/C(Cl)=C/CCl	7.3%	-0.7%	x
Cc1ccc(C(=O)/C=C\C(=O)c2ccc(C)cc2)cc1	-8.9%	-21.1%	x
O=C(NC(=S)Nc1nc(-c2cccc3ccccc23)cs1)c1cc2ccccc2o1	-2.7%	2.51µM*	14.0%
CC1OCC23CC[C@@]4(C)CCC(C)(C)C[C@H]4[C@]2(C)CCC12C3CC[C@@]1(C)C2C(=O)CC(=O)[C@@H]1C (stereo not given in full)	2.3%	3.5%	x
CN(C)c1nc(Nc2ccccc2)nc(N(C)C)n1	-3.0%	1.7%	x
Cc1cccn2c(=O)c(C(=O)NCCc3ccccc3)cnc12	-3.3%	-8.9%	x
Cc1ccccc1S(=O)Cc1ccc(C(=O)N2CCN(c3cccc(C)c3C)CC2)o1 (stereo not given)	-7.3%	u	x
Cc1ccc(C(=O)Oc2oc(-c3ccco3)nc2C=Nc2ccc(Cl)cc2)cc1	3.98µM*	12.6µM*	14.1µM*
COc1ccc(N2Cc3cccc(C(=O)Nc4ccc(Cl)cc4)c3C2=O)cc1	-2.3%	-3.2%	x
CCOC(=O)CNC(=O)c1ccccc1	-2.2%	5.5%	x
COc1cc(C(=O)O/N=C2\C=CC(=O)C(C)=C2)cc(OC)c1OC	u	-17.2%	x
SMILES	Cruzain inh Det	Cruzain inh noDet	Papain counter
O=C(Nc1nc(-c2ccccc2)c(-c2ccccc2)s1)c1ccc(S(=O)(=O)N(CCCl)CCCl)cc1	-2.4%	3.98µM*	16.7%
Cc1cccc(-n2c3nc(=O)n(C)c(=O)c-3cc3c(C)nn(-c4ccccc4)c32)c1C	-1.1%	-1.9%	x
Cc1ccc(OCc2nnc(NC(=O)Cc3cccs3)s2)cc1	3.9%	u	x
CCc1ccc(OC(C)C(=O)N2CCC(c3nc4ccccc4s3)CC2)cc1 (stereo not given)	-13.2%	u	x
N#CCSc1nc2scc(-c3cccs3)c2c(=O)n1CCc1ccccc1	6.6%	15.8µM*	9.9%
CCOc1cccc(-c2nn3c(-c4cc(C)[nH]n4)nnc3s2)c1	0.7%	-3.7%	8.2%
O=C(Cn1c2ccccc2c(=O)c2ccccc21)N/N=C/c1ccc(N2CCCC2)c([N+](=O)[O-])c1	-10.8%	u	x
CN(c1ccccc1)c1nc(C#N)nc(N2CCOCC2)n1	x	x	1.26µM*
O=C(NCCCc1nc2ccccc2n1Cc1ccccc1Cl)C1CCCCC1	-5.7%	-8.1%	x
Cc1nc(C)c(CCNC(=O)c2ccc(C(F)(F)F)cc2)s1	-12.9%	1.3%	x
Cc1ccc(NC(=O)c2ccc(-n3nncc3-c3ccccc3)cc2)cc1	x	x	3.5%
Cn1c(=O)n(C)c2cc(S(=O)(=O)N3CCOCC3)ccc21	3.3%	-4.7%	x
CN(CC(=O)Nc1ccc(C#N)cc1)Cc1ccc(Cl)cc1	0.1%	10.8%	x
CNS(=O)(=O)c1cn(CC(=O)N2CCN(c3ccc(C(C)=O)cc3)CC2)cc1S(=O)(=O)NC	-2.1%	-2.7%	x
O=C(NC1CCCC1)c1ccc2nc(-c3ccco3)c(-c3ccco3)nc2c1	14.1µM*	5.01µM*	14.1µM*
Cc1cc(C)c(-c2csc(NC(=O)COC(=O)c3ccc4c(c3)OCO4)n2)c(C)c1	-3.7%	u	x
COc1ccccc1CNC(=O)CSc1cc(C)[nH]c(=O)n1	-0.1%	u	x
CCOc1ccccc1CN1CCc2nc(N3CCN(c4ccccc4F)CC3)ncc2C1	-0.4%	8.5%	x
CC1=C(C)C[C@@]23CCCN2C(=O)CCC[C@H]3C1	1.0%	-1.3%	x
COc1ccc(NC(=O)CSc2nc3ccccc3cc2Cc2ccccc2)cc1	-1.7%	u	x
COC(=O)C1(C(=O)OC)CC2=CCC3C(=O)N(c4ccccc4)C(=O)C3C2Cc2ccccc2[C@@H]1C[N+](=O)[O-] (stereo not given in full)	-1.1%	13.4%	x
COc1ccc(C(CC(=O)O)NC(=O)C2CCCCC2)cc1 (stereo not given)	3.5%	-5.5%	x
CCCCNC(=O)Cn1c(SCc2cccc(F)c2)nc2ccncc21	x	x	-10.3%
O=C(NCCc1nc2ccccc2n1CCOc1cccc2ccccc12)C1CCCCC1	x	x	2.5%
CCOc1ccc(-c2cc(NC(=O)Nc3ccccc3C(F)(F)F)c(C(=O)OC)s2)cc1	-2.5%	7.1%	x
SMILES	Cruzain inh Det	Cruzain inh noDet	Papain counter
Cc1nnc(SCC(=O)N2c3ccccc3CC2C)s1 (stereo not given)	3.1%	5.1%	x
Cn1nc(-c2cccnc2)nc2c(=O)n(C)c(=O)nc1-2	x	x	2.7%
CC(C)CNc1nc(C#N)nc(Nc2ccccc2)n1	x	x	1.26µM*
O=[N+]([O-])c1cc(S(=O)(=O)Nc2ccccc2)ccc1-n1nnc2ccccc21	11.2µM*	u	-5.1%
COC(=O)CSc1nnc([C@H](CC(C)C)NC(=O)OC(C)(C)C)o1	u	-24.0%	x
Cc1ccc(-n2ncc(C(=O)NCCN3CCC(Cc4ccccc4)CC3)c2C2CCN(C(=O)OC(C)(C)C)CC2)cc1	-0.2%	-1.1%	x
Cc1cc(C)cc(NC(=O)CSc2nccn2C2CCCC2)c1	0.1%	-14.4%	x
COc1ccc(/C=N/NC(=O)c2ccc(Br)cc2)cc1Cn1cc(Cl)cn1	-5.3%	u	-58.5%
CCCCN(CCCC)C(=O)c1cc2c(=O)n3ccccc3nc2s1	-20.2%	u	x
COc1ccc(NC(=O)CCc2nnc3n(CC(C)C)c(=O)c4ccccc4n23)cc1	-0.1%	-6.3%	x
Cc1cccc(C)c1OCc1nnc(SCC(=O)Nc2ccccc2F)o1	-4.7%	-9.3%	x
O=C(NCCO)c1ccc2nc(-c3ccco3)c(-c3ccco3)nc2c1	12.6µM*	12.6µM*	31.6µM*
Cc1cc(N)ccc1-n1c(C)ccc1C	-5.2%	-2.1%	x
COc1ccc(-c2nc(C#N)c(NCCCN3CCOCC3)o2)cc1	20µM*	-12.9%	3.98µM*
c1ccc(CN=C2NN=C(c3cc4ccccc4o3)CS2)cc1	-15.8%	u	x
CC(CNC(=O)c1cc2ccccn2n1)c1ccccc1 (stereo not given)	0.4%	9.9%	x
COc1ccc2c(c1)CC(C(=O)N1CCC(C(N)=O)CC1)CO2 (stereo not given)	0.9%	-6.8%	x
COC(=O)CSc1nc2sc3c(c2c(=O)n1-c1ccc(C)cc1)CC(C(C)C)OC3 (stereo not given)	-1.9%	16.4%	x
Cc1ccc(C2=NN(CCC(=O)NCCc3cccc(C)c3)C(=O)CC2)cc1	-0.6%	u	x
